Assay outcomes from PubChem.
HGIII-sPLA2 inh: Blocks human group III sPLA2 activity; Q9NZ20; QFRET BODIPY PC-A2 liposome hydrolysis, fluorescence; inhibition, % at 12.2 µM; 370,000 compounds, 0.56% hits;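 active means inhibition above mean plus 3 SD of compounds lying within the high and low control bounds, cut at about 19% in these data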;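 further: 0% = median of test compound wells and 100% = no enzyme DMSO wells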
ADAM17 inh: ADAM17 inhibition, QFRET primary screen. P78536. recombinant ADAM17, EDANS/DABCYL FRET peptide cleavage. inhibition, % at 6.95 µM. 370,000 compounds, 0.83% hits. AID 720648;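 active means inhibition above the mean of compounds lying between control limits plus 3 SD, set per campaign, cut at about 8.5% in these data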;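 further: 0% = DMSO-only wells as the low control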
ADAM10 inh: inhibitors of human ADAM10. recombinant ADAM10, EDANS/DABCYL FRET peptide cleavage, 3 h. inhibition, % at 7 µM. 370,000 compounds, 0.62% hits;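 active means inhibition above a per-campaign cutoff equal to the mean of compounds falling between control-based bounds plus 3 SD, cut at about 20% in these data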;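 further: 0% = DMSO wells while the 100% control is not disclosed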
NRP1-CendR mod: modulators of CendR peptide binding to human neuropilin-1; O14786; FAM-RPARPAR peptide binding to NRP-1, fluorescence polarization; inhibition, % at 25 µM; 360,000 compounds, 0.85% hits;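 active means inhibition or corrected inhibition above about 18%, plus a signal ratio from 0.5 to 1.5, limit read from the data, passing the limit was not always enough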
proKLK7 act: activates the human kallikrein-7 zymogen; purified proKLK7, EDANS-DABCYL substrate fluorescence; 100% is mature enzyme control, 0% vehicle; P49862; 370,000 compounds, 0.9% hits; AID 652039; activation, % at 7 µM;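 active means activation above the mean of all tested compounds plus 3 SD, computed per campaign excluding outliers beyond control limits, cut at about 13% in these data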
Target sequence (P49862 whole entry, looked up): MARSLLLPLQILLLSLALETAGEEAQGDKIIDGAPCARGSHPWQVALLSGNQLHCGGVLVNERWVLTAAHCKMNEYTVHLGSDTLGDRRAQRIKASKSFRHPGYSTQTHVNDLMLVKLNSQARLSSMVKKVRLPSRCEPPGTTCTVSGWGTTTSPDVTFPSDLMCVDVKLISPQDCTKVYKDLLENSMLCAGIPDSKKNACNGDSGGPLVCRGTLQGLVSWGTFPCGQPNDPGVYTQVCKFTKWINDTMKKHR
ADAM10 confirm: human ADAM10 inhibition, confirmation | shares compounds with ADAM10 inh | ADAM10 QFRET peptide cleavage, EDANS fluorescence | inhibition, % at 6.95 µM | 2,100 compounds, 1% hits | AID 743208;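 active means inhibition above about 20% chosen separately for each screening run, limit read from the data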;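 further: 0% = DMSO wells and 100% = marimastat wells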
ADAM17 ctr: inhibits human ADAM17 in ADAM10 exosite counter-screen. inhibition, % at 6.95 µM. 2,100 compounds, 0.5% hits. AID 743214. shares compounds with ADAM10 inh. ADAM17 QFRET peptide cleavage, EDANS fluorescence;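 active means mean triplicate inhibition above the solvent-only control wells' mean plus 3 SD, cut at about 12% in these data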;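 further: 0% = DMSO wells and 100% = marimastat wells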
ADAM10 counter: ADAM10 inhibition, counter-screen for ADAM17 exosite hits. shares compounds with ADAM17 inh. recombinant ADAM10, EDANS/DABCYL FRET peptide cleavage, 3 h. inhibition, % at 6.95 µM. 2,900 compounds, 47% hits. AID 743256;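 active means mean inhibition over the triplicate runs exceeds the activity threshold set in the earlier primary screen, cut at about 20% in these data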;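 further: 0% = DMSO wells and 100% = marimastat wells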
ADAM17 confirm: human ADAM17 inhibition, confirmation; 2,900 compounds, 65% hits; AID 743257; inhibition, % at 6.95 µM; recombinant ADAM17, EDANS/DABCYL QFRET peptide cleavage; shares compounds with ADAM17 inh;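 active means mean inhibition across replicates above the hit cutoff set in the primary screen, cut at about 8.5% in these data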;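 further: 0% = DMSO wells and 100% = marimastat wells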
Numbers without * were called inactive; . = no result shown. In the library only some 3.4% were active in any assay of this set; here they are far more common.

SMILES	HGIII-sPLA2 inh	ADAM17 inh	ADAM10 inh	NRP1-CendR mod	proKLK7 act	ADAM10 confirm	ADAM17 ctr	ADAM10 counter	ADAM17 confirm
COc1ccc(/C=C(/CC(=O)Nc2ccccc2)c2nc3ccccc3s2)cc1	1	-5	-14	5	0	.	.	.	.
O=C(c1ccc(F)cc1)c1cc2ccc(O)cc2oc1=O	-2	-5	-7	-13	-1	.	.	.	.
COC(=O)C1=C(C)N(Cc2ccccc2C(F)(F)F)C(=NCc2ccc3c(c2)OCO3)NC1CCc1ccccc1 (stereo not given)	-6	4	-5	.	0	.	.	.	.
CC(/C=C1\SC(=O)N(CC(=O)Nc2cccc(O)c2)C1=O)=C\c1ccccc1	-38	13*	29*	11	-1	12	4	24*	15*
COc1ccc(N(CC(=O)NCCSC2CCCCC2)S(=O)(=O)c2ccccc2)c(OC)c1	-13	9.4*	21*	-3	1	1	1	16	7
Cc1ccc(NC(=O)COC(=O)C2(c3ccc(Cl)cc3)CCCC2)cc1	-9	11*	32*	-23	0	9	4	31*	14*
CN(C)c1ccc(NC(=O)/C=C/c2ccccc2Cl)cc1	14	12*	22*	-3	0	4	0	-1	2
C[C@@H]1CCCN1c1ccc2c(c1)O[C@H]1CCN(C1)S2(=O)=O	13	-1	-3	.	0	.	.	.	.
O=C1CCCN1c1ccc(S(=O)(=O)Oc2cccc(Cl)c2)cc1[N+](=O)[O-]	-13	9.7*	20*	8	0	3	1	5	5
CC(C)C12CN3CC(C(C)C)(CN(C1)C3c1ccc3c(c1)OCO3)C2=O (stereo not given)	2	6	2	7	0	.	.	.	.
COc1ccc(-c2oc3c(c2C(=O)OCCO)C(OCCO)CCC3)cc1 (stereo not given)	-1	-70	-238	12	4	.	.	.	.
Cc1ccc(-n2c(Cc3cccs3)nnc2SCC(=O)Nc2ccc(OCc3ccccc3)cc2)cc1	-25	12*	21*	.	0	11	3	22*	15*
CC(C)(C)c1ccc(/C=N/OCC(=O)NCc2ccc(F)cc2)cc1	-9	13*	28*	7	0	3	0	22*	11*
CSc1c(N(C)C)c(=O)c1=S	13	-5	-9	.	1	.	.	.	.
COc1cccc(NC(=O)C(Sc2nnc(Nc3ccccc3C)s2)c2ccccc2)c1 (stereo not given)	-17	14*	33*	-3	0	9	3	29*	15*
CC(C)n1c(=S)[nH]c2ccccc2c1=O	8	-2	5	13	0	.	.	.	.
Oc1ccc(Br)cc1-c1nc2cnccn2c1NC1CCCCC1	-3	-46	-119	-1	-15	.	.	.	.
O=S(=O)(c1c(F)cccc1F)N(CCc1ccc(F)cc1)C[C@@H](O)COCc1ccccc1	-35	15*	27*	0	0	7	1	39*	19*
C[C@@H]1CN([C@H](C)CO)C(=O)c2cc(NC(=O)Nc3ccc(C(F)(F)F)cc3)ccc2O[C@H]1CN(C)S(=O)(=O)c1ccccc1	-39	11*	28*	4	0	6	3	28*	16*
Cc1ccc(NC(=O)COC(=O)/C=C/c2cccs2)cc1	-2	4	0	-1	0	.	.	.	.
COC(=O)C(Nc1ccccc1Cl)(c1cc(C)c(O)c(C)c1)C(F)(F)F (stereo not given)	-30	13*	30*	14	0	9	4	41*	20*
CCN(CC)C(=O)c1csc([C@@H]2O[C@H](CO)[C@H](O)[C@H](O)[C@H]2O)n1	17	-3	-15	-8	-1	.	.	.	.
CC(C)(C)OC(=O)NCCCCCNC(=O)c1ncn(Cc2ccccc2)c1C(=O)NCCCCCNC(=O)OC(C)(C)C	-9	13*	20*	18	0	2	1	31*	16*
Cc1noc(C)c1COc1ccc(C(=O)OCc2nnc(-c3ccc(Cl)cc3)o2)cc1	-24	12*	22*	-12	0	2	1	21*	14*
CC(C)C[C@H](NC(=O)c1nc[nH]c1C(=O)NCCCCCNC(=O)OC(C)(C)C)C(=O)OCc1ccccc1	-21	14*	29*	11	0	9	2	42*	21*
SMILES	HGIII-sPLA2 inh	ADAM17 inh	ADAM10 inh	NRP1-CendR mod	proKLK7 act	ADAM10 confirm	ADAM17 ctr	ADAM10 counter	ADAM17 confirm
Cc1cccc(NC(=S)N/N=C/c2ccc([N+](=O)[O-])s2)c1	18	13*	26*	-51	0	8	4	23*	15*
C/C(=C/c1ccccc1)C(=O)N1CCN(c2ccccc2F)CC1	-3	1	12	1	0	.	.	.	.
CC(C)NC(=O)C1CCN(C(=O)C(C(=O)c2ccccc2)n2cc(Cl)ccc2=O)CC1 (stereo not given)	0	-3	-7	-6	1	.	.	.	.
NC(=O)COC(=O)c1ccc(Cl)c(S(=O)(=O)N(Cc2ccccc2)c2ccc(Cl)cc2)c1	-7	10*	26*	-5	0	8	2	24*	14*
CCc1ccccc1NC(=O)c1cc(C)nn1-c1ccccc1	5	-3	-8	.	0	.	.	.	.
Cc1ccc(C(C(=O)NCc2ccccc2)N(Cc2cccs2)C(=O)c2ccc3c(c2)OCCO3)cc1 (stereo not given)	1	10*	15	-11	0	.	.	14	11*
COc1ccc(S(=O)(=O)Nc2cc3c4c(oc3c3ccccc23)CC(C)(C)CC4=O)cc1	-39	9.1*	26*	-4	1	11	2	21*	11*
COC(=O)c1cc(NS(=O)(=O)c2ccc(N3CCC(C)CC3)c([N+](=O)[O-])c2)cc(C(=O)OC)c1	-1	13*	28*	8	0	5	3	26*	17*
